This is a sample that favours compounds with a hit; in the whole collection about 1.6% have one here.
OPRM1-OPRD1 ag – agonists of OPRM1-OPRD1 heterodimerization, primary screen, cell-based, luminescence. 0.3% of 340,000 active. AID 504326, 2011. cells. activation, % at 9.3 µM;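 also: 0% = vehicle-treated cells and 100% = reference agonist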
HTR5A ag ctr – HTR5A agonists in luminescence cell assay, primary screen, counter-screen for OPRM1-OPRD1 heterodimer agonist project, full-deck HTS; cell-based; 0.61% of 340,000 active; activation, % at 9.3 µM; 5-hydroxytryptamine receptor 5A (Homo sapiens), P47898; in the data active = activation mostly above about 9.5%, no sharp cut-off; inactive = mostly below about 7.6%;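 also: 0% = cells with vehicle only and 100% = reference agonist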
HTR5A inv ctr – HTR5A inverse agonists in luminescence cell assay, primary screen, counter-screen for OPRM1-OPRD1 heterodimer inverse agonist project, full-deck HTS; 0.083% of 340,000 active; inhibition, % at 9.3 µM; HTR5A cell line, inverse agonism; in the data active = inhibition mostly above about 23%, no sharp cut-off; inactive = mostly below about 18%;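 also: 0% = cells with DMSO and 100% = no-cell wells with DMSO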
OPRM1-OPRD1 inv – inverse agonists of MOR-DOR heterodimerization, primary screen, cell-based, luminescence; inhibition, % at 9.3 µM; 0.21% of 340,000 active; Mu-type opioid receptor (Homo sapiens) + Delta-type opioid receptor (Homo sapiens), …; cell-based MOR-DOR heterodimer luminescence, inverse agonism; in the data active = inhibition above about 22%, passing the limit was not always enough;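 also: 0% = cells with DMSO and 100% = wells without cells with DMSO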
m5-HT2A agonist – mouse Htr2a agonists via beta-arrestin recruitment, primary screen, cell-based, luminescence; 0.66% of 360,000 active; 5-hydroxytryptamine receptor 2A (Mus musculus), P35363; CHO-K1 mHTR2A beta-arrestin complementation; percent of 30 µM serotonin response; activation, % at 7.6 µM;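 active = activation above a run cutoff, the mean activation of all tested compounds plus 3 SD, cut at about 14% in these data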;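 also: 0% = plate median of compound wells and 100% = 30 µM serotonin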
Target sequence (P35363 whole entry, looked up): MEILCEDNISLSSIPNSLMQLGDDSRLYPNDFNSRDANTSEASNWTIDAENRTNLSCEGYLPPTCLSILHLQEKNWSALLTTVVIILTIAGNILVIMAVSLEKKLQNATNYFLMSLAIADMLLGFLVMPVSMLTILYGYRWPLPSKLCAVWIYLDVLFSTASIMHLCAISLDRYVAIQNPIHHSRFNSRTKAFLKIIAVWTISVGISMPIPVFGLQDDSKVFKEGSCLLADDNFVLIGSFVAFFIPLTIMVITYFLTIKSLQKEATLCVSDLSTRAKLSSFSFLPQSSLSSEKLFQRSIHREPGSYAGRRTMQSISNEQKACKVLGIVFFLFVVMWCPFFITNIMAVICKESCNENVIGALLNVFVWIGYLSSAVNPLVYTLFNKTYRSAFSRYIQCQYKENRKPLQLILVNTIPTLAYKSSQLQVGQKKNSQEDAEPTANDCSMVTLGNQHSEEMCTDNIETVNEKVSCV
OPRM1-D1 ag cf – agonists of MOR-DOR heterodimerization, confirmation, cell-based, luminescence | shares compounds with OPRM1-OPRD1 ag | cells, luminescence complementation | activation, % at 9.3 µM | 45% of 830 active;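 also: 0% = vehicle-treated cells and 100% = reference agonist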
HTR5A ag counter – HTR5A agonists in cells, counter-screen for OPRM1-OPRD1 heterodimer agonist project, cell-based, luminescence; shares compounds with OPRM1-OPRD1 ag; HTR5A agonist counterscreen; activation, % at 9.3 µM; 8% of 830 active; AID 504905, 2011; in the data active = activation above about 17%;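 also: 0% = vehicle-treated cells and 100% = reference agonist response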
* marks the source's active call; other numbers are inactive results; i = inactive; x = no result shown. Rule as the data show it, unless noted: active = activation above about 18%; inactive = the rest.

SMILES	OPRM1-OPRD1 ag	HTR5A ag ctr	HTR5A inv ctr	OPRM1-OPRD1 inv	m5-HT2A agonist	OPRM1-D1 ag cf	HTR5A ag counter
CCCCCCCCCCOC(=O)Cn1c(COc2ccc(Cl)cc2)[n+](C)c2ccccc21	18.3*	6.4	-23.3	-93.7	-3.1	24.2*	-0.1
CCc1ccc2nc(N(CCCN(C)C)C(=O)c3ccc(S(=O)(=O)N(C)C4CCCCC4)cc3)sc2c1	19.1*	2.4	-24.8	-105.7	-13.0	50.3*	3.0
COc1ccc(C(CNC(=O)C(Cc2ccccc2)NC(N)=O)N(C)C)cc1 (stereo not drawn)	23.5*	0.5	-1.9	-117.1	4.2	268.5*	-2.1
Cc1cn(C2CCC(CO)O2)c(=O)[nH]c1=O (stereo not drawn)	-5.0	-0.5	1.9	22.8	8.9	x	x
CNc1cccccc1=S	0.6	2.4	-4.0	-3.2	0.8	x	x
CCOc1ccc(NC(=O)COC(=O)c2ccc3c(c2)OCCO3)cc1	0.2	-0.1	0.2	-0.9	3.1	x	x
COc1ccccc1OCC(O)Cn1c(=N)n(Cc2ccccc2)c2ccccc21 (stereo not drawn)	2.5	-0.9	18.2	-12.6	-5.8	x	x
CCOC(=O)c1cc(NC(=O)c2cc(C)on2)cc(C(=O)OCC)c1	21.9*	7.6	-8.2	-118.8	0.1	3.3	3.1
COc1ccc(Oc2ccc(C(F)(F)F)cc2N)cc1	18.3*	-0.5	-15.6	-89.5	3.1	7.5	0.0
COC(=O)CC1(C(=O)OC)Oc2ccc(Br)cc2C(=O)N1c1ccc(Br)cc1Cl (stereo not drawn)	46.0*	-3.4	0.1	-244.1	-1.1	2.0	8.3
CN(C)c1ccc(C(CNS(=O)(=O)c2ccc(F)c(F)c2)c2c[nH]c3ccccc23)cc1 (stereo not drawn)	9.4	4.7	-20.4	-50.6	-5.2	x	x
CN(C)c1ccc(C(CNC(=O)Cc2cccc3ccccc23)N(C)C)cc1 (stereo not drawn)	38.9*	-4.5	-5.9	-208.9	-3.2	44.9*	0.8
CN1C2C=C(N(CCc3c[nH]c4ccccc34)C(=O)c3ccc(Cl)cc3)CC1CC2 (stereo not drawn)	99.8*	-0.1	-9.3	i	-5.3	138.2*	6.0
COc1cccc(NC(C(=O)Nc2cccc(C(C)=O)c2)c2ccccc2)c1 (stereo not drawn)	1.0	4.0	2.6	-5.6	3.8	x	x
COc1cc(C(=O)NCC(c2cccs2)N(C)C)cc(Cl)c1OC(C)C (stereo not drawn)	48.0*	-1.6	4.2	-244.1	-7.9	3.7	-0.6
CCOc1ccc(NC(=S)N2C3CCCC2CC(NC(=O)C2CC2)C3)cc1 (stereo not drawn)	-1.7	4.3	-11.4	9.2	0.1	x	x
COc1ccc(C(C(=O)NCc2ccccc2)N(Cc2cccnc2)C(=O)c2snc(C(N)=O)c2N)cc1OC (stereo not drawn)	-0.6	2.3	-13.1	3.4	1.2	x	x
CCOC(=O)c1c(NC(=O)CN2CCN(S(=O)(=O)c3cc(Cl)ccc3Cl)CC2)sc(C(=O)N(C)C)c1C	18.3*	-1.2	4.2	-96.2	-11.2	11.8	-1.1
O=C(c1cnc2ccccc2n1)N1CCN(c2ccc(C(F)(F)F)cn2)CC1	-2.0	-0.3	0.9	9.7	-0.4	x	x
COc1ccc(C2=Nn3c(nnc3C(F)(F)F)SC2)cc1	0.9	-3.8	13.3	-4.1	3.5	x	x
COc1cc(C)c(NC(=O)COc2cccc3c2OC(C)(C)C3)cc1OC	-1.1	5.8	-14.2	4.3	-2.3	x	x
COc1ccc(-c2csc(N(CCCN(C)C)C(=O)c3cccs3)n2)cc1	26.4*	4.2	-10.9	-131.5	-10.2	42.7*	-1.3
O=C(CNC(=O)c1ccco1)OCC(=O)c1ccc([N+](=O)[O-])cc1	-2.0	-2.4	5.8	11.4	4.8	x	x

Screening data: PubChem, The Scripps Research Institute Molecular Screening Center
